# Experimental data as given in ChEMBL document CHEMBL3988442, “University of Dundee, Small-Polar-MMV Screening Library” (2021).
# The whole screen tested about 48,000 compounds, of which about 13,000 (27%) showed an effect of 50% or more. The list shows a part of the results.
# Test system: Wolbachia pipientis
# Assay: Anti-Wolbachia Cell-Based Screen
# Format: functional
# Set-up: scale not given: in the data most compounds retested in dose-response had high values
# Conditions: 5 µM
row,Structure (SMILES),Percent Effect [%]
1,NC(=O)NC1CCN(Cc2ccc(Br)c(F)c2)CC1,-13.64
2,COCCN1CCOCC2(CCCN(Cc3ccc(C)o3)C2)C1.O=C(O)C(F)(F)F.O=C(O)C(F)(F)F (stereo unspecified),4.497
3,CCC(CO)NC(=O)Cc1ccc(NC(=O)CC2=CCCCC2)cc1 (stereo unspecified),-16.18
4,CC(C)(C)C(O)CN1CCN(Cc2ccc(C#N)cc2)CC1 (stereo unspecified),1.533
5,CC(C)OCCOCc1cccc(NC(=O)NCC(=O)N(C)C)c1,-22.62
6,CNCc1cc(F)ccc1Oc1ccc(F)cc1,114.4
7,CC(=O)N(Cc1ccoc1)C1CCCCC1,5.985
8,C=C(C)COCCNC(=O)Nc1cccc(Cn2nc(C)nc2C)c1,-4.389
9,Cc1ccc(NC2CCN(C(=O)CCOCC(F)(F)F)CC2)nn1,69.22
10,CCc1n[nH]c(C2CN(Cc3ncc(CC)o3)CCO2)n1 (stereo unspecified),-12.36
11,Cc1nc[nH]c1CN(Cc1ccccc1)C1CC(C)(C)NC(C)(C)C1.O=C(O)CC(O)(CC(=O)O)C(=O)O,106.8
12,Fc1cnc(N2CCOC3(CCN(Cc4ccsc4)CC3)C2)nc1.O=C(O)C(F)(F)F.O=C(O)C(F)(F)F,-10.48
13,CCCOC1CCCN(Cc2nc(-c3cccs3)oc2C)C1 (stereo unspecified),5.158
14,Cc1ncnc2c1CCN(C(=O)c1cnccn1)CC2,1.422
15,CNC(=O)[C@@H]1C[C@H](n2cc(-c3ccc(Cl)cc3)nn2)CN1,104.7
16,CC(C)(C)n1ncc2c1NC(=O)CC2c1ccccc1 (stereo unspecified),1.075
17,CS(=O)(=O)NCC1CCCCN1C(=O)c1cccc(C(F)(F)F)c1 (stereo unspecified),93.67
18,COc1cc(C(C)=O)ccc1OCC(=O)N(Cc1ccsc1)C1CC1,-7.993
19,O=C(Cc1csc(-c2ccccc2)n1)N[C@@H](C(=O)O)c1ccccc1,112.5
20,CCOC(=O)CC(NC(=O)c1cn(Cc2ccccc2F)nn1)C(C)C (stereo unspecified),0.973
21,CN1N=C(C(=O)N2CCCC(CCc3ccccc3)C2)CCC1=O (stereo unspecified),-44.22
22,CCc1nnc(CNCC2CCCN2c2cccnn2)o1 (stereo unspecified),6.974
23,O=C(c1ccccn1)N1CCc2c(nc(N3CCCC3)[nH]c2=O)C1,-8.561
24,CCNc1nc(C)c(C(=O)N2CCC(C(O)Cc3ccccc3)CC2)s1 (stereo unspecified),94.25
25,Cc1noc(C)c1CN1CC2(CCN(C(=O)c3c[nH]cn3)C2)CC1=O (stereo unspecified),-8.686
26,N#Cc1ccnc(N2CCN(CC(O)c3ccc(F)cc3F)CC2)c1 (stereo unspecified),-23.85

row,Structure (SMILES),Percent Effect [%]
1,CCc1cnc(C)nc1NCCN1CCCC(C(N)=O)C1 (stereo unspecified),3.304
2,CC(NS(C)(=O)=O)C(=O)N(C)Cc1csc(-c2ccccc2)n1 (stereo unspecified),-10.17
3,COCc1ccccc1C(=O)NCC(O)c1ccccc1F (stereo unspecified),-8.064
4,O=C(O)C(F)(F)F.O=C([C@@H]1C[C@H]2[C@H](CCN2Cc2nccs2)O1)N1CCOCC1,-8.158
5,COc1ccc(Cc2ncc3c(n2)CN(C(=O)C(C)(C)OC)C3)cc1,70.44
6,CCOC(=O)c1sc(NC(=O)CN(C)S(C)(=O)=O)c(C#N)c1C,0.9217
7,CN1CCN(CC2CC2)C(=O)C12CCN(C(=O)c1ccnnc1)CC2.O=C(O)C(F)(F)F,-9.864
8,N#Cc1cccc(CN2C[C@H](NC(=O)C3CC3)[C@H]3OCCC[C@H]32)c1.O=C(O)C(F)(F)F,100.2
9,C[C@@H]1CN(C2CCCCC2)CC[C@@]1(O)C1CCOCC1,98.71
10,COCC1CN(C(=O)CC2=CCCCC2)Cc2nnn(CC3CC3)c21 (stereo unspecified),25.21
11,CNS(=O)(=O)CC1CCCN1C(=O)c1ccc2cc[nH]c2c1 (stereo unspecified),-9.261
12,CCCn1cc(C(=O)N2CCCC(Cc3nccs3)C2)cn1 (stereo unspecified),95.18
13,O=C1CNc2ncnc(Nc3cnn(Cc4ccc(F)cc4)c3)c2N1,101.7
14,COCC1CN(CC2CC2)Cc2nn(C)cc21.O=C(O)C(F)(F)F (stereo unspecified),-11.2
15,C=C(C)CNC(=O)C1CCCN(C2CCN(C(C)C)CC2)C1 (stereo unspecified),-1.601
16,CCN(Cc1nc2c(cnn2C)c(=O)[nH]1)c1cccc(C)c1C,-14.78
17,COc1ccc(CN2C[C@H](OCC3CCOCC3)[C@H]3COC[C@H]32)cc1.O=C(O)C(F)(F)F,2.727
18,CCn1nc(C)c2ccn(CC(=O)NC3CC3)c(=O)c21,112.9
19,O=C(NCc1cccs1)NCC(O)c1ccoc1 (stereo unspecified),136.2
20,Cc1nc(COC(=O)c2cccc3c2OCCO3)no1,110.5
21,CC(C)Cc1noc(CN2CCN(C(=O)c3ccco3)CC2)n1,-2.17
22,Fc1ccc(-c2noc([C@@H]3Cc4nc[nH]c4CN3)n2)cc1,-11.77
23,N#Cc1ccccc1OCCN1CCC(C(=O)N2CCOCC2)CC1,-3.937
24,Cc1ccc(N2CC[C@@H]3O[C@@H](COCc4cccnc4)CC[C@@H]32)nn1.O=C(O)C(F)(F)F.O=C(O)C(F)(F)F,4.893
25,Cc1ncnc2c1CCN(C(=O)c1cccc(F)c1)CC2,-5.781
26,CCOC(=O)CC(C)NC(=O)c1cn(Cc2ccccc2F)nn1 (stereo unspecified),-6.246

row,Structure (SMILES),Percent Effect [%]
1,COc1cccc2c1N(Cc1noc(C(C)(C)C)n1)CCC2,5.292
2,COc1ncccc1CN1C[C@H]2CCN(c3ccc(C)nn3)C[C@H]2C1.O=C(O)C(F)(F)F,107.5
3,C1CCc2nnc(CNc3nc(C4CC4)nc4c3CCNCC4)n2CC1,99.26
4,NC(=O)C1CN(C(=O)Nc2ccccc2SC2CCCC2)CCO1 (stereo unspecified),100
5,COc1cc2c(cc1OC)S(=O)(=O)N(Cc1ccccc1)C2=O,-12.48
6,CO[C@@H]1CN(c2ccccc2)S(=O)(=O)[C@@]12CCN(Cc1cncs1)C2,104.5
7,CS(=O)(=O)N1CCC(C(=O)NC(Cc2ccsc2)c2nccs2)CC1 (stereo unspecified),-7.112
8,CNc1cc(C2CCCN2Cc2ccccc2C(=O)O)ccn1 (stereo unspecified),-9.621
9,Cc1ccccc1-c1ncc(CNCc2csc(C(C)C)n2)s1,-1.637
10,O=C(NCc1ccco1)[C@H]1C[C@@H]2CCN(c3nncs3)C[C@H]2O1.O=C(O)C(F)(F)F,106
11,Cc1nc(NC(=O)C(C)N2CCN(c3ncccn3)CC2)sc1C (stereo unspecified),-4.452
12,COCCN1C(=O)CCC12CCN(c1ncc(F)cn1)CC2.O=C(O)C(F)(F)F,4.325
13,CCOCC1CCN(C(=O)Nc2ccc3c(c2)CCCN3C)C1 (stereo unspecified),-6.058
14,O=C(Nc1nncs1)N(Cc1cccc(O)c1)C1CC1,-1.611
15,NC(=O)C1CCCN(Cc2c(-c3ccco3)[nH]c3ncccc23)C1 (stereo unspecified),-7.112
16,NC(=O)c1csc(N2C[C@@H](CN3CCC(O)CC3)[C@@H](CO)C2)n1,99.75
17,O=C(O)C[C@@H]1CCN(C(=O)c2cccs2)C[C@@H]1CCN1CCCCC1,-8.603
18,CC(=O)N[C@@H]1CN(S(=O)(=O)c2ccc(Cl)cc2)C[C@H]1O,155.9
19,O=C(O)C(F)(F)F.O=C(c1ccccc1-c1ccccc1)N1C[C@@H]2CNC[C@]2(C(=O)O)C1,7.106
20,Cc1noc(C2CCCN(C(=O)c3ccc(Cl)cc3F)C2)n1 (stereo unspecified),-0.5657
21,NC(=O)c1cnc(NC2CC2)nc1CCNC(=O)CC1CCCC1,144.1
22,C1CCCN(c2nc(C3CC3)no2)CC1,3.376
23,Cc1ccc2c(c1C)OCC2NCc1ccc(C#N)cc1 (stereo unspecified),6.111
24,CN(C)C(=O)NCc1ncn2c1CN(Cc1ccco1)CCC2.O=C(O)C(F)(F)F,-2.342
25,Cc1cnn(CC(=O)NCC2(O)CCCc3ccccc32)c1 (stereo unspecified),-1.481
26,O=C(O)C(F)(F)F.c1ccc(Cn2cc3c(n2)C(COCC2CC2)OCC3)nc1 (stereo unspecified),-17.74

row,Structure (SMILES),Percent Effect [%]
1,O=C(NCc1ccc(C(=O)O)o1)c1ccc(F)cc1,8.231
2,COc1cccc(-c2nc(CNC(C)Cn3cccn3)cs2)c1 (stereo unspecified),12.67
3,Cc1cc(C)n(CC2CCCN2C(=O)c2ccc3c(c2)nnn3C)n1 (stereo unspecified),-2.526
4,CCN(Cc1ccc2c(c1)OCO2)C(=O)NC(C)Cn1cccn1 (stereo unspecified),4.631
5,COc1ccccc1N1CCN(C(=O)c2ccoc2)CC1,4.438
6,O=C(CCNc1ncc2c(n1)CCN2c1ccccc1)N1CCCC1,15.12
7,CNC(=O)C1CN(C(=O)c2cccnc2)CCN(S(C)(=O)=O)C1 (stereo unspecified),102.1
8,O=C(NCc1ccccc1F)N1CCCCC1C1OCCO1 (stereo unspecified),112.3
9,COC(=O)c1ccccc1NS(=O)(=O)c1c(C)nn(C)c1C,21.66
10,COc1ccc(CN(C(=O)C(C)C)c2cnn(C)c2)c(OC)c1,-18.73
11,Cc1cc(F)ccc1OC1(C(=O)O)CCN(Cc2ccncc2)CC1,7.519
12,O=C(O)c1csc(S(=O)(=O)N2CCCc3ccc(F)cc32)c1,-8.72
13,CC(C)N1CCO[C@@H]2CN(C(=O)NCc3ccccc3)CC[C@@H]2C1.O=C(O)C(F)(F)F,99.72
14,Cc1cc(C)n(C2CN(Cc3noc(-c4ccccc4)n3)C2)n1,-5.64
15,CCN1CC(CN(C)c2cc(C)nc(N)n2)Oc2ccccc21 (stereo unspecified),10.5
16,Cc1ccsc1CN1CCC(c2cc(C(C)C)n[nH]2)CC1,15.3
17,CSCc1cccc(S(=O)(=O)NCCCn2ccnc2)c1,-11.24
18,O=C1C(Sc2nc(=O)ccn2C2CC2)CCN1c1ccccc1F (stereo unspecified),-10.52
19,Cc1csc(C2CCCN(C(=O)c3cnn4ccc(C)nc34)C2)n1 (stereo unspecified),-3.808
20,COc1ccccc1OC1(C(=O)O)CCN(c2nccnc2OC)CC1,-49.7
21,Cc1cc(S(=O)(=O)N2CCC(N3CCC(O)C3)CC2)c(Cl)cc1Cl (stereo unspecified),-12.47
22,O=C(CCN1CCOC(Cn2cccn2)C1)NC1CCCC1 (stereo unspecified),3.251
23,CCN(CC1CCOC1)C(=O)c1ccc(N2CCOCC2)c(F)c1 (stereo unspecified),110.6
